Measured values reported in PubChem BioAssay AID1159580 (chemical genetic matrix, 2015).
Among all 5,500 compounds or so, about 2,000 (36%) were called active. Roughly 18% stayed inconclusive and do not appear here. No stated cut-off is given here; in the data, active means normalized growth mostly below about 0.91 (no sharp cut-off); inconclusive means no clear call, values can overlap the other calls; inactive means mostly above about 0.92. The list shows a part of the results.

Test: chemical genetic growth profiling, strain panel (AID 1159580);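 further: tested at 20 µM; growth read once vehicle control cultures reached saturation at 30 °C; 1 = growth at the plate median or of vehicle wells; lower values mean less growth of the strain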
Conditions: growth OD

Measured: normalized growth

CCN(CC)CCOc1ccc2c(c1)C(=O)c1cc(OCCN(CC)CC)ccc1-2
inactive: S. cerevisiae deletion strains, locus YJR075W, strain HOC1, hits give low values 0.998 | S. cerevisiae deletion strains, locus YKL009W, strain mrt4, hits give low values 0.973 | S. cerevisiae deletion strains, locus YKL068W, hits give low values 0.975 | S. cerevisiae deletion strains, locus YKL085W, strain MDH1 (second series), hits give low values 1.02 | S. cerevisiae deletion strains, locus YKL085W, strain MDH1, hits give low values 1.02 | S. cerevisiae deletion strains, locus YKL160W, strain elf1, hits give low values 0.96 | S. cerevisiae deletion strains, locus YKL190W, strain CNB1, hits give low values 0.991 | S. cerevisiae deletion strains, locus YKR001C, strain vps1, hits give low values 0.986 | S. cerevisiae deletion strains, locus YKR026C, strain gcn3, hits give low values 0.98 | S. cerevisiae deletion strains, locus YKR091W, strain srl3, hits give low values 0.982 | S. cerevisiae deletion strains, locus YLL001W, strain dnm1, hits give low values 1.01 | S. cerevisiae deletion strains, locus YLL026W, hits give low values 0.992 | S. cerevisiae deletion strains, locus YLL041C, strain sdh2, hits give low values 0.998 | S. cerevisiae deletion strains, locus YLR027C, strain aat2, hits give low values 0.996 | S. cerevisiae deletion strains, locus YLR039C, strain RIC1, hits give low values 0.963 | S. cerevisiae deletion strains, locus YLR058C, strain SHM2, hits give low values 0.994 | S. cerevisiae deletion strains, locus YLR102C, strain apc9, hits give low values 0.975 | S. cerevisiae deletion strains, locus YLR113W, strain HOG1, hits give low values 0.988 | S. cerevisiae deletion strains, locus YLR221C, strain rsa3, hits give low values 0.993 | S. cerevisiae deletion strains, locus YLR258W, strain gsy2, hits give low values 0.979 | S. cerevisiae deletion strains, locus YLR262C, strain YPT6 (second series), hits give low values 1.05 | S. cerevisiae deletion strains, locus YLR262C, strain YPT6, hits give low values 0.96 | S. cerevisiae deletion strains, locus YLR268W, strain sec22, hits give low values 0.984 | S. cerevisiae deletion strains, locus YLR320W, strain mms22, hits give low values 0.995 | S. cerevisiae deletion strains, locus YLR330W, strain CHS5, hits give low values 0.988 | S. cerevisiae deletion strains, locus YLR342W, strain FKS1 (second series), hits give low values 1.01 | S. cerevisiae deletion strains, locus YLR342W, strain FKS1, hits give low values 0.981 | S. cerevisiae deletion strains, locus YLR357W, strain rsc2, hits give low values 0.963 | S. cerevisiae deletion strains, locus YLR370C, strain arc18, hits give low values 0.987 | S. cerevisiae deletion strains, locus YLR371W, strain rom2, hits give low values 0.961 | S. cerevisiae deletion strains, locus YLR384C, strain iki3, hits give low values 0.984 | S. cerevisiae deletion strains, locus YLR418C, strain cdc73, hits give low values 1.06 | S. cerevisiae deletion strains, locus YML016C, strain PPZ1, hits give low values 0.995 | S. cerevisiae deletion strains, locus YML032C, strain rad52, hits give low values 0.968 | S. cerevisiae deletion strains, locus YML120C, strain ndi1, hits give low values 0.985 | S. cerevisiae deletion strains, locus YML124C, strain tub3, hits give low values 0.987 | S. cerevisiae deletion strains, locus YMR058W, strain fet3, hits give low values 0.994 | S. cerevisiae deletion strains, locus YMR078C, strain ctf18, hits give low values 0.978 | S. cerevisiae deletion strains, locus YMR125W, strain sto1, hits give low values 0.978 | S. cerevisiae deletion strains, locus YMR129W, hits give low values 0.982 | S. cerevisiae deletion strains, locus YMR205C, strain PFK2, hits give low values 0.969 | S. cerevisiae deletion strains, locus YMR223W, strain ubp8, hits give low values 0.982 | S. cerevisiae deletion strains, locus YMR231W, strain pep5, hits give low values 0.99 | S. cerevisiae deletion strains, locus YMR263W, strain SAP30, hits give low values 1 | S. cerevisiae deletion strains, locus YMR307W, strain GAS1, hits give low values 1.09 | S. cerevisiae deletion strains, locus YNL067W, strain RPL9B, hits give low values 0.999 | S. cerevisiae deletion strains, locus YNL071W, strain lat1, hits give low values 0.988 | S. cerevisiae deletion strains, locus YNL128W, strain TEP1, hits give low values 0.987 | S. cerevisiae deletion strains, locus YNL153C, strain GIM3, hits give low values 1.01 | S. cerevisiae deletion strains, locus YNL183C, strain NPR1, hits give low values 0.939 | S. cerevisiae deletion strains, locus YNL209W, strain ssb2, hits give low values 0.976 | S. cerevisiae deletion strains, locus YNL233W, strain BNI4, hits give low values 1.02 | S. cerevisiae deletion strains, locus YNL248C, strain rpa49, hits give low values 0.98 | S. cerevisiae deletion strains, locus YNL250W, strain rad50, hits give low values 0.983 | S. cerevisiae deletion strains, locus YNL271C, strain bni1, hits give low values 0.993 | S. cerevisiae deletion strains, locus YNL298W, strain CLA4, hits give low values 0.971 | S. cerevisiae deletion strains, locus YNL307C, strain MCK1, hits give low values 0.975 | S. cerevisiae deletion strains, locus YNL322C, strain KRE1 (second series), hits give low values 0.96 | S. cerevisiae deletion strains, locus YNL322C, strain KRE1, hits give low values 0.983 | S. cerevisiae deletion strains, locus YNR049C, strain mso1, hits give low values 0.968 | S. cerevisiae deletion strains, locus YNR052C, strain pop2, hits give low values 0.975 | S. cerevisiae deletion strains, locus YOL006C, strain TOP1, hits give low values 1.02 | S. cerevisiae deletion strains, locus YOL012C, strain htz1 0.871 | S. cerevisiae deletion strains, locus YOL147C, strain pex11, hits give low values 0.992 | S. cerevisiae deletion strains, locus YOR001W, strain rrp6, hits give low values 0.988 | S. cerevisiae deletion strains, locus YOR061W, strain CKA2, hits give low values 0.994 | S. cerevisiae deletion strains, locus YOR069W, strain VPS5, hits give low values 0.996 | S. cerevisiae deletion strains, locus YOR070C, strain gyp1, hits give low values 0.989 | S. cerevisiae deletion strains, locus YOR080W, strain dia2, hits give low values 0.983 | S. cerevisiae deletion strains, locus YOR083W, strain WHI5, hits give low values 0.968 | S. cerevisiae deletion strains, locus YOR106W, strain vam3, hits give low values 0.944 | S. cerevisiae deletion strains, locus YOR136W, strain idh2, hits give low values 0.985 | S. cerevisiae deletion strains, locus YOR144C, strain elg1, hits give low values 0.97 | S. cerevisiae deletion strains, locus YOR184W, strain ser1, hits give low values 0.976 | S. cerevisiae deletion strains, locus YOR231W, strain MKK1, hits give low values 0.985 | S. cerevisiae deletion strains, locus YOR265W, strain rbl2, hits give low values 0.976 | S. cerevisiae deletion strains, locus YOR270C, strain vph1, hits give low values 1.07 | S. cerevisiae deletion strains, locus YOR290C, strain snf2, hits give low values 0.964 | S. cerevisiae deletion strains, locus YOR316C, strain cot1, hits give low values 0.995 | S. cerevisiae deletion strains, locus YPL051W, strain arl3, hits give low values 0.97 | S. cerevisiae deletion strains, locus YPL055C, strain LGE1, hits give low values 1.02 | S. cerevisiae deletion strains, locus YPL078C, strain atp4, hits give low values 0.981 | S. cerevisiae deletion strains, locus YPL106C, strain sse1, hits give low values 0.979 | S. cerevisiae deletion strains, locus YPL240C, strain hsp82, hits give low values 0.996 | S. cerevisiae deletion strains, locus YPL241C, strain CIN2, hits give low values 0.971 | S. cerevisiae deletion strains, locus YPL256C, strain CLN2, hits give low values 0.979 | S. cerevisiae deletion strains, locus YPR119W, strain clb2, hits give low values 0.988 | S. cerevisiae deletion strains, locus YPR141C, strain kar3, hits give low values 0.989 | S. cerevisiae deletion strains, locus YPR163C, strain tif3, hits give low values 0.97 | S. cerevisiae deletion strains, locus YPR167C, strain met16, hits give low values 1 | S. cerevisiae deletion strains, strain wtn01, hits give low values 0.993 | S. cerevisiae strains, strain wild type, hits give low values 0.995
